Measurements from PubChem BioAssay (Tox21).
Unmarked numbers belong to inactive results. Records with an inconclusive call do not appear. A call without a number means that no potency is given here. Calls of active or inactive are those of the source. Unless noted, calls follow the shape of the dose curve; as a rule, active = well fitted curve in the direction sought with a large enough effect in the repeat runs; inconclusive = weak or mixed curves; inactive = no such curve, though single readings can be large; an effect the other way counts as inactive or inconclusive.

Tests used:
[1] = qHTS assay to test for compound auto fluorescence at 460 nm (blue) in HEK293 cell free culture (AID 720681)
In short: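 Blue fluorescence (Ex 405/Em 460 nm, triamterene-equivalent) was read immediately after pin transfer of compound or DMSO into medium (DMEM, 10% FBS) without cells.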

[2] = qHTS assay to test for compound auto fluorescence at 535 nm (green) in HEK293 cell free culture (AID 720682)
In short: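 Measurement is a direct plate read of green fluorescence (485 nm in, 535 nm out) after compound addition to serum-supplemented DMEM lacking cells, with fluorescein used to express intensities.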

[3] = qHTS assay to test for compound auto fluorescence at 590 nm (red) in HEK293 cell free culture (AID 720683)
In short: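 Red-channel autofluorescence of compounds in culture medium (DMEM, 10% FBS), no cells, measured at 540/590 nm. Rose Bengal sodium is the reference fluorophore for equivalence.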

[4] = qHTS assay to test for compound auto fluorescence at 590 nm (red) in HepG2 cell free culture (AID 720684)
In short: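 Plate contents were MEM with 10% FBS plus test compound or DMSO, no cells. Fluorescence was recorded with 540 nm excitation and 590 nm emission.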

[5] = qHTS assay to test for compound auto fluorescence at 460 nm (blue) in HepG2 cell free culture (AID 720685)
In short: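 Compound (23 nL) or DMSO pinned into cell-free MEM with 10% FBS; blue fluorescence read at 405/460 nm excitation/emission, expressed as auto-fluorescence equivalency to triamterene.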

[6] = qHTS assay to test for compound auto fluorescence at 535 nm (green) in HepG2 cell free culture (AID 720686)
[7] = qHTS assay to test for compound auto fluorescence at 460 nm (blue) in HepG2 cells (AID 720687)
In short: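 Blue-channel autofluorescence (Ex/Em 405/460 nm, triamterene-equivalent) was measured after 1 hr compound exposure at 37 C, 5% CO2. Cells were HepG2, plated overnight at 37 C in MEM plus 10% FBS.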

[8] = molecular target: Glucocorticoid receptor (Homo sapiens) (UniProt P04150); test: qHTS assay to identify small molecule antagonists of the glucocorticoid receptor (GR) signaling pathway (AID 720692; active = well fitted inhibition curve with a large enough effect in the signal ratio in the repeat runs, not every such curve was filed as active; the % refers to the signal ratio)
In short: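 Cells plated, rested 4 h at 37 C/5% CO2; compounds in DMSO pin-transferred; dexamethasone added to 5 nM final; 18 h at 37 C; B/G FRET substrate added, 2 h room temperature; fluorescence measured.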

[9] = qHTS assay to identify small molecule antagonists of the glucocorticoid receptor (GR) signaling pathway - cell viability counter screen (AID 720693); also: nearly all actives have a fitted effect of over 55% in size
[10] = qHTS assay for identifying genotoxic compounds that show differential cytotoxicity against isogenic chicken DT40 cell lines with known DNA damage response pathways - Rev3 mutant cell line (AID 743014); also: nearly all actives have a fitted effect of over 55% in size; also: potency is read from the fitted curve at half-maximal effect
[11] = qHTS assay to identify small molecule antagonists of the androgen receptor (AR) signaling pathway - cell viability counter screen (AID 743033; also: nearly all actives have a fitted effect of over 45% in size)
[12] = molecular target: Glucocorticoid receptor (Homo sapiens) (UniProt P04150); test: qHTS assay to identify small molecule agonists of the glucocorticoid receptor (GR) signaling pathway (AID 720691; active = well fitted activation curve with a large enough effect in the signal ratio in the repeat runs, not every such curve was filed as active; the % refers to the signal ratio; also: potency is read from the fitted curve at half-maximal effect)
In short: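 Agonist mode in a HeLa line carrying a GRE-controlled beta-lactamase reporter. Compounds act for 18 h at 37 C before a 2 h room-temperature FRET substrate step and fluorescence reading.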

[13] = qHTS assay for identifying genotoxic compounds that show differential cytotoxicity against isogenic chicken DT40 cell lines with known DNA damage response pathways - wild type cell line (AID 743012); also: nearly all actives have a fitted effect of over 60% in size; also: potency is read from the fitted curve at half-maximal effect
In short: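 Cells (DT40 wild type, 300/well) are treated with DMSO-dissolved compounds after a ~0.5 h pre-incubation and kept 40 h at 37 C/5% CO2. Viability is then measured by CellTiter-Glo luminescence following 30 min at room temperature.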

[14] = qHTS assay for identifying genotoxic compounds that show differential cytotoxicity against isogenic chicken DT40 cell lines with known DNA damage response pathways - Rad54/Ku70 mutant cell line (AID 743015); also: nearly all actives have a fitted effect of over 60% in size; also: potency is read from the fitted curve at half-maximal effect
[15] = qHTS assay to identify small molecule antagonists of the androgen receptor (AR) signaling pathway using the MDA cell line - cell viability counter screen (AID 743041; also: nearly all actives have a fitted effect of over 45% in size)
In short: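 R1881-driven MDA-kb2 AR-luc cells, 3,000/well, were dosed with library compounds for 16 h; cell health came from CellTiter-Fluor fluorescence in the reporter wells.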

[16] = qHTS assay to identify small molecule antagonists of the thyroid receptor (TR) signaling pathway - cell viability counter screen (AID 743064); also: nearly all actives have a fitted effect of over 50% in size; also: potency is read from the fitted curve at half-maximal effect
In short: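 Compounds were tested on GH3.TRE-Luc cells in the presence of T3 at 1 nM final. Following 23.5 h at 37 °C, cell viability was quantified by CellTiter-Fluor.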

[17] = molecular target: Androgen receptor (Homo sapiens) (UniProt P10275); test: qHTS assay to identify small molecule agonists of the androgen receptor (AR) signaling pathway using the MDA cell line (AID 743040; also: nearly all actives have a fitted effect of over 20% in size)
In short: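 After a 5 h incubation at 37C and 0% CO2, MDA-kb2 reporter cells were dosed with compounds in DMSO and kept 16 h under the same conditions. Luciferase activity was then read as luminescence with ONE-Glo.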

[18] = molecular target: Androgen receptor (Homo sapiens) (UniProt P10275); test: qHTS assay to identify small molecule antagonists of the androgen receptor (AR) signaling pathway using the MDA cell line (AID 743042; also: nearly all actives have a fitted effect of over 55% in size)
In short: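 Antagonist mode: compounds plus R1881 agonist added to MDA-kb2 AR-luc cells, incubated 16 h at 37C. Luciferase reporter luminescence quantified, with multiplexed CellTiter-Fluor readout for cell viability.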

Sequence of Androgen receptor (Homo sapiens) (P10275 whole entry, looked up): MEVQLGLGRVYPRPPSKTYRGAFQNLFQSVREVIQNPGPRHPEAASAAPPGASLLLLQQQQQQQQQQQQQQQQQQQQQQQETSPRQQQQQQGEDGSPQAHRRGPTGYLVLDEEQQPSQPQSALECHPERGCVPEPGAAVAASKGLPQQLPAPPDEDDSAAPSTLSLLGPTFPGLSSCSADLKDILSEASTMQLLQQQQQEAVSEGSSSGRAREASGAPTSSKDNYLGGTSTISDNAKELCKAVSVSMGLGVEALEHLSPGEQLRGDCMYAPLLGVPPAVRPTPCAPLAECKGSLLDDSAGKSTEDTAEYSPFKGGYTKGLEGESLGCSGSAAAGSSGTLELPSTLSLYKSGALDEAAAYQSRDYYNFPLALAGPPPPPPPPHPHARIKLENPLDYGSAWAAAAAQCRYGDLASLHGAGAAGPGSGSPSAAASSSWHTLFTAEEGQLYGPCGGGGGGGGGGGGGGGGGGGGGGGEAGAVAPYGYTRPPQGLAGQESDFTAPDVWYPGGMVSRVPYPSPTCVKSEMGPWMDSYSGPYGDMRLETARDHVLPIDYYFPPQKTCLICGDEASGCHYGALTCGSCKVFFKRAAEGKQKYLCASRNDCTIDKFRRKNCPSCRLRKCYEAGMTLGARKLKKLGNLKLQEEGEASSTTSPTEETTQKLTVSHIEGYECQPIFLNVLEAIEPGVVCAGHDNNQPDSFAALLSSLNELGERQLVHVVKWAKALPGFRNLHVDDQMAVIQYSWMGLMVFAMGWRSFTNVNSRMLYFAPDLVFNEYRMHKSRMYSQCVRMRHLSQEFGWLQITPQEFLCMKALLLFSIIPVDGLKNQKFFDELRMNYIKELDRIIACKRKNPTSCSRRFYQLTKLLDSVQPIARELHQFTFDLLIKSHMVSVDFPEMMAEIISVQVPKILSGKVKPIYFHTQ
Sequence of Glucocorticoid receptor (Homo sapiens) (P04150 whole entry, looked up): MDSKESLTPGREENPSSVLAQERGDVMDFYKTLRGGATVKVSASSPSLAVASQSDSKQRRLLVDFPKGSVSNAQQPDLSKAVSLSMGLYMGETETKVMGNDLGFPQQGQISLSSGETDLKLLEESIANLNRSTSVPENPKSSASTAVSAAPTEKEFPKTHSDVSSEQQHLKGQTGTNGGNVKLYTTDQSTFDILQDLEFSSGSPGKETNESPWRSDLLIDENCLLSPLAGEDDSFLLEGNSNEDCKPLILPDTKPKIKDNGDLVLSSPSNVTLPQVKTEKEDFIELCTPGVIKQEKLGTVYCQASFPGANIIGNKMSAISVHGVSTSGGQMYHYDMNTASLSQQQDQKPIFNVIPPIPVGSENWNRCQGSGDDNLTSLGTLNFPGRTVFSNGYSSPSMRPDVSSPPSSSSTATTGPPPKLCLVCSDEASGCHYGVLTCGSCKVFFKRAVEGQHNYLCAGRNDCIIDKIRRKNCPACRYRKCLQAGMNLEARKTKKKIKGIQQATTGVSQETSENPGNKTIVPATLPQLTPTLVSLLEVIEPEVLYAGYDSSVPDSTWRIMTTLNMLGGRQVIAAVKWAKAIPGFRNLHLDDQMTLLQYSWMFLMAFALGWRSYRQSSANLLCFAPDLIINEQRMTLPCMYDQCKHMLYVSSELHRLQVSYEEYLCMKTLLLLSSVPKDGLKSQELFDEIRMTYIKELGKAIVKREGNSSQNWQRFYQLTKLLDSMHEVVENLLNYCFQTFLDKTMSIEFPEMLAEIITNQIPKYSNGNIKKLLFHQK

CCCCOC(=O)CCC(C)=O
outcome [1]: inactive | outcome [2]: inactive | outcome [3]: inactive | outcome [4]: inactive | outcome [5]: inactive | outcome [6]: inactive | outcome [7]: inactive | Potency [8]: inactive | outcome [9]: inactive | Potency [10]: 68.6 µM (active) | outcome [11]: inactive

CO[C@@]1(NC(=O)C(C(=O)O)c2ccc(O)cc2)C(=O)N2C(C(=O)O)=C(CSc3nnnn3C)CO[C@@H]21 (stereo partly specified)
fluorescence, % of fluorescent control [1]: 0.413% [at 18.6 µM] | activity change [2]: 0.0756% [at 18.6 µM] | fluorescence, % of fluorescent control [3]: 0.0003% [at 18.6 µM] | fluorescence, % of Rose Bengal [4]: -0.105% [at 18.6 µM] | fluorescence, % of fluorescent control [5]: 0.334% [at 18.6 µM] | fluorescence, % of fluorescein control [6]: 0.0104% [at 18.6 µM] | fluorescence, % of fluorescent control [7]: 0.208% [at 18.6 µM] | Potency [12]: inactive | outcome [9]: inactive | Potency [13]: inactive | Potency [10]: inactive | Potency [14]: inactive | outcome [11]: inactive | Potency [15]: inactive | Potency [16]: inactive

CN1CCC(=C2c3ccccc3CCc3cccnc32)CC1
outcome [1]: inactive | outcome [2]: inactive | outcome [3]: inactive | outcome [4]: inactive | outcome [5]: inactive | outcome [6]: inactive | outcome [7]: inactive | outcome [9]: inactive | Potency [10]: inactive | Potency [14]: inactive | outcome [11]: inactive | Potency [15]: inactive

O=C1c2ccccc2C(=O)c2cc(O)ccc21
outcome [1]: inactive | outcome [2]: inactive | outcome [3]: inactive | outcome [4]: inactive | outcome [5]: inactive | outcome [6]: inactive | outcome [7]: inactive | Potency [13]: inactive | outcome [11]: inactive | Potency [16]: inactive

CCCC(C)C(=O)OCC (stereo unspecified)
outcome [1]: inactive | outcome [2]: inactive | outcome [4]: inactive | outcome [5]: inactive | outcome [6]: inactive | outcome [7]: inactive | Potency [8]: inactive | outcome [9]: inactive | Potency [13]: inactive | Potency [14]: inactive | outcome [11]: inactive | Potency [15]: inactive | Potency [16]: inactive

C[N+]1(C)CCCC(OC(=O)C(O)(c2ccccc2)c2ccccc2)C1 (stereo unspecified)
fluorescence, % of fluorescent control [1]: 0.158% [at 18.6 µM] | activity change [2]: -0.0354% [at 18.6 µM] | fluorescence, % of Rose Bengal [4]: -0.11% [at 18.6 µM] | fluorescence, % of fluorescent control [5]: -0.0313% [at 18.6 µM] | fluorescence, % of fluorescein control [6]: -0.0015% [at 18.6 µM] | fluorescence, % of fluorescent control [7]: -0.102% [at 18.6 µM] | Potency [12]: 7.23 µM (active) | outcome [9]: inactive | Potency [13]: inactive | Potency [10]: inactive | Potency [14]: inactive | outcome [11]: inactive | Potency [15]: inactive | Potency [16]: inactive

CC1=CC(=O)[C@H]2C[C@@H]1C2(C)C
outcome [2]: inactive | outcome [3]: inactive | outcome [4]: inactive | outcome [5]: inactive | outcome [6]: inactive | outcome [7]: inactive | Potency [12]: inactive | Potency [8]: inactive | outcome [9]: inactive | Potency [13]: inactive | Potency [10]: inactive | Potency [14]: inactive | outcome [11]: inactive | Potency [15]: inactive | Potency [16]: inactive

NCCCC[C@H](N[C@@H](CCc1ccccc1)C(=O)O)C(=O)N1CCC[C@H]1C(=O)O
activity change [2]: -0.028% [at 18.6 µM] | fluorescence, % of fluorescent control [3]: 0.14% [at 18.6 µM] | fluorescence, % of Rose Bengal [4]: -0.221% [at 18.6 µM] | fluorescence, % of fluorescent control [5]: -0.005% [at 18.6 µM] | fluorescence, % of fluorescein control [6]: -0.127% [at 18.6 µM] | fluorescence, % of fluorescent control [7]: 0.0286% [at 18.6 µM] | Potency [12]: inactive | Potency [8]: inactive | outcome [9]: inactive | Potency [13]: inactive | Potency [14]: inactive | outcome [11]: inactive | Potency [15]: inactive

Nc1ccn([C@@H]2O[C@H](CO)[C@@H](O)[C@@H]2O)c(=O)n1
outcome [1]: inactive | outcome [2]: inactive | outcome [3]: inactive | outcome [4]: inactive | outcome [5]: inactive | outcome [6]: inactive | outcome [7]: inactive | outcome [9]: inactive | Potency [13]: 0.0611 µM (active) | Potency [14]: 0.0433 µM (active) | outcome [11]: inactive | Potency [15]: inactive | Potency [16]: 0.217 µM (active)

CC(C)=CCC/C(C)=C/C#N
outcome [2]: inactive | outcome [3]: inactive | outcome [4]: inactive | outcome [5]: inactive | outcome [6]: inactive | outcome [7]: inactive | Potency [12]: inactive | Potency [8]: inactive | outcome [9]: inactive | outcome [11]: inactive | Potency [15]: inactive

C[N+](C)(CCOc1ccccc1)Cc1cccs1
outcome [1]: inactive | outcome [2]: inactive | outcome [3]: inactive | outcome [4]: inactive | outcome [5]: inactive | outcome [6]: inactive | outcome [7]: inactive | Potency [12]: inactive | Potency [8]: inactive | outcome [9]: inactive | Potency [14]: inactive | outcome [11]: inactive | Potency [17]: inactive | Potency [15]: inactive | Potency [16]: inactive

O=C(O)CCSCCC(=O)O
outcome [1]: inactive | outcome [2]: inactive | outcome [4]: inactive | outcome [5]: inactive | outcome [6]: inactive | outcome [7]: inactive | Potency [8]: inactive | outcome [9]: inactive | Potency [13]: inactive | Potency [10]: inactive | Potency [14]: inactive | outcome [11]: inactive | Potency [17]: inactive | Potency [15]: inactive | outcome [18]: inactive

CCN[C@H]1C[C@H](C)S(=O)(=O)c2sc(S(N)(=O)=O)cc21
outcome [2]: inactive | outcome [3]: inactive | outcome [4]: inactive | outcome [5]: inactive | outcome [6]: inactive | outcome [7]: inactive | Potency [12]: inactive | Potency [8]: inactive | outcome [9]: inactive | Potency [13]: inactive | Potency [14]: inactive | outcome [11]: inactive | Potency [15]: inactive | Potency [16]: inactive
